Where “and” joins values, the source holds several entries; their conditions need not be identical. Equal values may be shown once. The whole screen tested about 5,500 compounds, of which about 2,000 (36%) were called active. Not shown: some 18% with an inconclusive outcome. Rule as the data show it: active = normalized growth mostly below about 0.91 (no sharp cut-off); inconclusive = no clear call, values can overlap the other calls; inactive = mostly above about 0.92. This is one part of the list.
Experiment: chemical genetic growth profiling, strain panel (AID 1159580);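 also: tested at 20 µM; growth read once vehicle control cultures reached saturation at 30 °C; 1 = growth at the plate median or of vehicle wells; lower values mean less growth of the strain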
Details: S. cerevisiae deletion strains, growth OD

Measured: normalized growth

COC1=C[C@@H]2[C@@H]3Cc4ccc(OC)c(O)c4[C@]2(CCN3C)CC1=O
inactive: locus YAL013W, strain DEP1, stronger effect = lower value 0.985 | locus YAL021C, strain ccr4, stronger effect = lower value 1.01 | locus YAL026C, strain drs2, stronger effect = lower value 1 | locus YAL030W, strain snc1, stronger effect = lower value 1 | locus YBL061C, strain skt5, stronger effect = lower value 1.01 | locus YBR009C, strain hhf1, stronger effect = lower value 1 | locus YBR021W, strain FUR4, stronger effect = lower value 1.04 | locus YBR023C, strain chs3, stronger effect = lower value 1 | locus YBR171W, strain sec66, stronger effect = lower value 0.983 | locus YBR229C, strain ROT2, stronger effect = lower value 0.961 | locus YBR231C, strain swc5, stronger effect = lower value 0.995 | locus YBR279W, strain paf1, stronger effect = lower value 0.991 | locus YCL011C, strain gbp2, stronger effect = lower value 1 | locus YCL016C, strain dcc1, stronger effect = lower value 0.977 | locus YCL029C, strain bik1, stronger effect = lower value 0.967 | locus YCL069W, strain vba3, stronger effect = lower value 1.01 | locus YCR088W, strain abp1, stronger effect = lower value 0.987 | locus YDL005C, strain med2, stronger effect = lower value 0.997 | locus YDL035C, strain GPR1, stronger effect = lower value 1 | locus YDL040C, strain nat1, stronger effect = lower value 1 | locus YDL074C, strain BRE1, stronger effect = lower value 0.952 | locus YDL101C, strain DUN1, stronger effect = lower value 0.972 | locus YDL134C, strain PPH21, stronger effect = lower value 0.981 | locus YDL185W, strain tfp1, stronger effect = lower value 0.929 | locus YDL192W, strain arf1, stronger effect = lower value 0.987 | locus YDR001C, strain nth1, stronger effect = lower value 1 | locus YDR069C, strain doa4, stronger effect = lower value 0.979 | locus YDR101C, strain arx1, stronger effect = lower value 1 | locus YDR137W, strain rgp1, stronger effect = lower value 0.972 | locus YDR150W, strain NUM1, stronger effect = lower value 0.971 | locus YDR159W, strain sac3, stronger effect = lower value 0.967 | locus YDR162C, strain NBP2, stronger effect = lower value 0.969 | locus YDR195W, strain ref2 0.967 | locus YDR297W, strain sur2, stronger effect = lower value 1 | locus YDR318W, strain mcm21, stronger effect = lower value 0.995 | locus YDR334W, strain swr1, stronger effect = lower value 0.984 | locus YDR335W, strain msn5, stronger effect = lower value 0.986 | locus YDR388W, stronger effect = lower value 0.984 | locus YDR392W, strain spt3, stronger effect = lower value 0.988 | locus YDR502C, strain sam2, stronger effect = lower value 0.986 | locus YEL003W, strain gim4, stronger effect = lower value 1 | locus YEL037C, strain rad23, stronger effect = lower value 0.999 | locus YEL061C, strain CIN8 (second series), stronger effect = lower value 0.999 | locus YEL061C, strain CIN8, stronger effect = lower value 0.982 | locus YER015W, strain faa2, stronger effect = lower value 0.986 | locus YER016W, strain bim1, stronger effect = lower value 1 | locus YER110C, stronger effect = lower value 0.969 | locus YER111C, strain swi4, stronger effect = lower value 1.01 | locus YER155C, strain BEM2 (second series), stronger effect = lower value 1.01 | locus YER155C, strain BEM2, stronger effect = lower value 1 | locus YER167W, strain BCK2, stronger effect = lower value 1 | locus YFR010W, strain ubp6, stronger effect = lower value 1.01 | locus YGL078C, strain dbp3, stronger effect = lower value 0.971 | locus YGL086W, strain mad1, stronger effect = lower value 0.99 | locus YGL167C, strain pmr1, stronger effect = lower value 0.986 | locus YGL173C, strain kem1, stronger effect = lower value 0.99 | locus YGL227W, strain vid30, stronger effect = lower value 1 | locus YGL240W, strain doc1, stronger effect = lower value 1 | locus YGL248W, strain PDE1, stronger effect = lower value 0.972 | locus YGL253W, strain hxk2, stronger effect = lower value 1.01 | locus YGR078C, strain PAC10, stronger effect = lower value 0.965 | locus YGR135W, strain pre9, stronger effect = lower value 0.959 | locus YGR229C, strain SMI1, stronger effect = lower value 0.974 | locus YGR252W, strain gcn5, stronger effect = lower value 1 | locus YHR013C, strain ard1, stronger effect = lower value 0.962 | locus YHR027C, strain rpn1, stronger effect = lower value 0.992 | locus YHR030C, strain SLT2, stronger effect = lower value 1 and 1.03 | locus YHR079C, strain IRE1 (second series), stronger effect = lower value 0.987 | locus YHR079C, strain IRE1, stronger effect = lower value 1.03 | locus YHR094C, strain hxt1, stronger effect = lower value 0.978 | locus YHR129C, strain ARP1, stronger effect = lower value 0.996 | locus YHR142W, strain chs7, stronger effect = lower value 0.999 | locus YHR200W, strain rpn10, stronger effect = lower value 0.975 | locus YIL066C, strain RNR3, stronger effect = lower value 0.972 | locus YIL073C, strain SPO22, stronger effect = lower value 1.03 | locus YIL125W, strain kgd1, stronger effect = lower value 0.968 | locus YIR030C, strain dcg1, stronger effect = lower value 0.989 | locus YJL092W, strain hpr5, stronger effect = lower value 0.997 | locus YJL095W, strain BCK1 (second series), stronger effect = lower value 1 | locus YJL095W, strain BCK1, stronger effect = lower value 0.963 and 1.03 | locus YJL115W, strain asf1, stronger effect = lower value 1.01 | locus YJL129C, strain trk1, stronger effect = lower value 0.977 | locus YJL134W, strain LCB3, stronger effect = lower value 0.989 | locus YJL154C, strain vps35, stronger effect = lower value 0.988 | locus YJL164C, strain tpk1, stronger effect = lower value 0.997 | locus YJL166W, strain qcr8, stronger effect = lower value 1 | locus YJL168C, strain set2, stronger effect = lower value 0.982 | locus YJL187C, strain SWE1 (second series), stronger effect = lower value 0.958 | locus YJR043C, strain POL32, stronger effect = lower value 1.03 | locus YJR066W, strain TOR1, stronger effect = lower value 0.97

— PubChem BioAssay AID1159580 (chemical genetic matrix, 2015)
